An excerpt weighted towards active compounds, which were near 4.2% of everything screened.
UCHL1 inh: human UCHL1 deubiquitinase inhibition. purified UCHL1, Ub-rhodamine cleavage fluorescence. 47,000 compounds, 0.2% hits. inhibition, % at 20 µM
USP28 block: human USP28 deubiquitinase inhibition; inhibition, % at 25 µM; Q96RU2; purified USP28, Ub-rhodamine cleavage fluorescence, 30 min; 47,000 compounds, 3% hits; AID 1645857
USP7 block: inhibitors of human USP7 deubiquitinase. inhibition, % at 20 µM. 47,000 compounds, 0.3% hits. purified USP7, Ub-rhodamine cleavage fluorescence. AID 1645854
OTUD3 block: inhibitors of human OTUD3 deubiquitinase; inhibition, % at 25 µM; purified OTUD3, Ub-rhodamine fluorescence, 2 h; 47,000 compounds, 0.7% hits; Q5T2D3
USP10 block: inhibitors of human USP10 deubiquitinase | Q14694 | purified USP10, Ub-rhodamine fluorescence, 60 min | inhibition, % at 20 µM | 47,000 compounds, 1.1% hits | AID 1645856
Active calls of the source: *; . = no result given. No stated cut-off is given here; in the data, active means inhibition above about 30%; inactive means the rest.

SMILES	UCHL1 inh	USP28 block	USP7 block	OTUD3 block	USP10 block
CCOC(=O)c1ccc(NC(=O)CC2=NS(=O)(=O)c3ccccc3N2)cc1	4	9	9	5	0
COCCCNC(=O)COc1c(-c2ccc(OC)cc2)oc2ccccc2c1=O	4	18	0	19	-1
NS(=O)(=O)c1ccc(NS(=O)(=O)c2ccc(NC(=O)Nc3ccc(Cl)cc3)cc2)cc1	8	75*	11	20	27
CNC(=O)c1c2n(c3ncccc13)CCN(S(=O)(=O)c1ccc(-c3ccccc3)cc1)C2	0	-2	7	-1	34*
Clc1ccc2c(Nc3ccc4c(c3)OCO4)ccnc2c1	5	43*	6	10	7
Cc1cc(NC(=O)c2nnn(-c3ccccc3Cl)c2C)no1	2	86*	-2	12	-1
c1cnc(-c2nc(-c3ccc(-c4csc(C5CC5)n4)cc3)no2)cn1	-10	-55	-10	-54	-7
Cc1ccc(NC(=O)c2cc(=O)n(C)c3c2c(=O)n(C)c(=O)n3C)c(C)c1	5	12	7	13	-1
CN1C[C@@H]2C[C@H](NC(=O)Nc3ccc(F)cc3)CN2Cc2ccccc21	0	0	2	1	0
COc1ccccc1CNC(=O)c1nnn(-c2ccc(Cl)cc2)n1	4	24	7	23	7
CCC(=O)Nc1nc2cc(NC(=O)Nc3ccc(C)cc3)ccc2s1	0	15	19	19	30*
CCC(=O)Nc1c(C)noc1/C=C/c1ccc(S(=O)(=O)N(C)Cc2ccccc2)s1	0	0	-2	-2	4
CNC(=O)c1cc2nc(N(C)C)n(-c3ccc(OC)cc3)c2s1	2	20	1	12	0
COc1ccccc1NC(=O)CSc1nnc(-c2ccccn2)n1-c1cc(C)cc(C)c1	2	-3	-4	-13	7
CCCCCCCCCC(CCCCCCCCCC(=O)O)O[C@H]1O[C@@H](COC(C)=O)[C@H](O)[C@@H](OC(=O)CC(=O)O)[C@H]1O (stereo not given in full)	2	35*	-43	21	41*
COC(=O)c1cc(NC(=O)Nc2ccc(OC(F)(F)F)cc2)ccc1N1CCOCC1	7	32*	-2	-10	3
CCN1C(=O)c2cccnc2Sc2cc(NC(=O)CCc3ccccc3OC)ccc21	-15	-12	-9	-20	-7
Cc1ccc(C(=O)c2cn(CC(=O)Nc3ccccc3)c3ccccc3c2=O)cc1	9	23	17	16	46*
COc1ccccc1CNC(=O)c1c(O)c2cnn(-c3cccc(C)c3)c2[nH]c1=O	7	76*	-27	3	30
Cc1ccc(C)c(Cn2nnc3c(=O)[nH]c(C4CCN(S(=O)(=O)c5ccc(S(=O)(=O)NC6CC6)cc5)CC4)nc32)c1	7	42*	13	20	26
Cc1ccc(N2CC(CNS(=O)(=O)c3cccc(F)c3)CC2=O)cc1 (stereo not given)	0	16	3	11	2
O=C(CSc1nc2cc(C(F)(F)F)ccc2s1)NCC(=O)c1ccccc1	21	5	59*	-8	45*
CNC(=O)c1c2n(c3ncccc13)CCN(S(=O)(=O)c1ccc(C(C)(C)C)cc1)C2	0	-16	15	-16	-2
O=C1c2c(O)ccc(O)c2C2(Oc3cccc4cccc(c34)O2)C2OC12 (stereo not given)	45*	72*	6	68*	14
Cn1c(SCC(=O)Nc2ccc(F)c(F)c2)nnc1-c1cnccn1	1	11	-2	8	1
SMILES	UCHL1 inh	USP28 block	USP7 block	OTUD3 block	USP10 block
CCN1C(=O)c2cccnc2Sc2cc(NC(=O)CCc3cccc(OC)c3)ccc21	-8	44*	-6	-18	-5
CN(C)Cc1ccc(C(=O)Nc2ccc(-c3nccs3)cc2)cc1	-2	88*	-15	-7	-2
CCCc1nc2sc3c(NCCCN4CCOCC4)ncnc3c2c2c1CCC2	2	84*	2	-7	-6
Cc1ccc(-n2nc(C(=O)Nc3ccc(C)cn3)c3ncn(C)c(=O)c32)cc1	14	27	30	36*	31*
Cc1cccc(OCCCSc2nc3ccccc3[nH]2)c1	9	45*	2	16	14
O=C(c1ccc(Br)o1)N(Cc1ccccc1Cl)c1ccccn1	1	31*	0	17	5
O=C(CCn1c(=O)c2ccccc2n(Cc2ccc([N+](=O)[O-])cc2)c1=O)NCc1ccco1	2	0	-11	13	20
CCOc1ccc(C(=O)CCC(=O)Nc2cccc(S(=O)(=O)Nc3cccc(Cl)c3)c2)cc1	1	-3	6	-8	33*
CCOC(=O)c1ccc(OCc2nc(-c3ccc(OC)c(OC)c3)no2)cc1	4	-5	4	0	0
COc1ccc(C(=O)CCN2CCOCC2)cc1[N+](=O)[O-]	5	2	-1	36*	2
COc1ccccc1NS(=O)(=O)c1cc([N+](=O)[O-])ccc1NCC1COc2ccccc2O1 (stereo not given)	8	12	9	4	12
NC(=O)c1nc(-c2cccnc2)nc2c1[nH]c(=O)n2-c1ccc2c(c1)OCO2	1	53*	7	48*	25
Clc1ccc2c(Oc3ccc(Br)cc3)ncnc2c1	-1	1	8	5	5
O=C1C=C(O)c2c(O)cc(O)cc2C1=O	94*	99*	85*	99*	79*
COc1cccc2[nH]c(C(=O)NCC(=O)Nc3ccc4c(c3)OCO4)cc12	0	4	1	-1	3
COc1ccc(C(=O)Nc2cc(-c3ccccn3)no2)cn1	0	63*	3	15	0
O=C(c1ncccn1)N1CCCCC1c1ncc(Cc2ccccc2)o1 (stereo not given)	-1	3	-3	9	0
COc1cc(NC(=O)Cn2cc(C(=O)c3ccccc3)c(=O)c3cc(Cl)ccc32)cc(OC)c1	10	0	51*	4	62*
CC(C)C(NS(=O)(=O)c1ccccc1)C(=O)OCC(=O)Nc1ccc2c(c1)OCO2 (stereo not given)	2	8	1	13	0
O=C(Nc1ccccc1-c1nc2ccccc2[nH]1)c1ccc(Br)cc1	-3	-10	2	-4	4
Cc1ccc(NC(=O)Nc2ccc(C)n(CC(=O)Nc3cc(C)ccc3C)c2=O)cc1	0	30*	17	46*	39*
CN(C)CCc1cc2c(c3c1ccc1ccccc13)OCO2	2	75*	-27	3	-2
